Results published in PubChem BioAssay AID651711 (Broad Institute, 2012).
Where “and” joins values, the source holds several entries; their conditions need not be identical. Equal values may be shown once. The campaign covered roughly 350,000 compounds. About 180 (0.051%) were called active.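 Rule for the calls: active = mean replicate inhibition above about 25%, with every replicate also reaching it (limit read from the data, passing the limit was not always enough); inconclusive = only one of those two criteria met; inactive = neither criterion met.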 For the sample, actives were picked, then their nearest neighbours and some compounds at random.

Each compound was assayed against Protein disulfide-isomerase A6 (Homo sapiens) (UniProt Q15084) (assay: ERp5 (PDIA6) reductase activity blockers – biochemical, turbidity, absorbance 650 nm, single point, primary screen (AID 651711)). Conditions: ERp5 insulin aggregation, 90 min, at 9.99 µM, stronger effect = higher value.
Protein disulfide-isomerase A6 (Homo sapiens), sequence (Q15084 whole entry, looked up): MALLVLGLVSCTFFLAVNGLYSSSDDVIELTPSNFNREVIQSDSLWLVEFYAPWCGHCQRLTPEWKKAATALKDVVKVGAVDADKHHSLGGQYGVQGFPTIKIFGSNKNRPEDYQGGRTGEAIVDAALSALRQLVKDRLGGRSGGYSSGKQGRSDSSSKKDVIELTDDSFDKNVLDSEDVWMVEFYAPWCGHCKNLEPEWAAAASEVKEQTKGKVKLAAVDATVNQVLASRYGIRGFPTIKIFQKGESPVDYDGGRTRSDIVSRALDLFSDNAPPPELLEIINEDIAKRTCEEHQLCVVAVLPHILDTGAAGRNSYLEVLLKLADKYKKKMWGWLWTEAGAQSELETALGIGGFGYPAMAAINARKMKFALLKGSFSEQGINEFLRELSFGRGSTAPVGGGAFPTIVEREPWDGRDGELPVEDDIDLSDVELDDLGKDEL

inhibition, inactive:
COc1ccccc1-c1cnc2c(c1)C(=O)N([C@H](C)CO)C[C@H](C)[C@@H](CN(C)C(=O)CC1CC1)O2 -2.32%
CO[C@@H]1CN(C)C(=O)c2cc(NC(=O)C3CCOCC3)ccc2OC[C@H](C)N(Cc2cccnc2)C[C@H]1C 7.73%
O=C(N[C@@H]1CC[C@H](CCn2cc(-c3ccccc3)nn2)O[C@H]1CO)c1cnccn1 19.2%
COc1ccc(S(=O)(=O)Nc2ccc3c(c2)C(=O)N([C@@H](C)CO)C[C@H](C)[C@H](CN(C)Cc2ccc(C(=O)O)cc2)OCCCC[C@@H](C)O3)cc1 -3.93%
O=C(Nc1ccccc1)N1CC(=O)N2[C@@H](CO)[C@H](c3ccc(C#CC4CCCC4)cc3)[C@@H]2C1 1.6%
C[C@@H]1CN([C@@H](C)CO)C(=O)c2cc(NC(=O)CCCN(C)C)ccc2O[C@@H](C)CCCCO[C@@H]1CN(C)S(=O)(=O)c1ccc(Cl)cc1 0.282%
CO[C@H]1CN(C)C(=O)c2cc(NS(=O)(=O)c3ccccc3)ccc2OC[C@@H](C)N(Cc2nccs2)C[C@@H]1C 1%
COc1ccc2c3c(n(C)c2c1)[C@H](CO)N(Cc1ccc(F)cc1)CC31CCN(C)CC1 -1.69%
CO[C@H]1CN(C)C(=O)c2cc(NC(=O)C3CCC3)ccc2OC[C@H](C)N(CC2CCCCC2)C[C@@H]1C -3.58%
C[C@@H]1CN([C@@H](C)CO)C(=O)c2cccc(NS(=O)(=O)c3ccc(F)cc3)c2O[C@@H]1CN(C)Cc1ccc(C(=O)O)cc1 0.602%
C[C@@H]1CN([C@H](C)CO)C(=O)Cc2cc(NC(=O)Cc3cn(C)c4ccccc34)ccc2O[C@@H]1CN(C)Cc1ccc(C(F)(F)F)cc1 -1.92%
Cc1ccc(S(=O)(=O)NCC[C@@H]2CC[C@H](NC(=O)CC3CC3)[C@H](CO)O2)cc1 -0.231%
C/C=C/c1ccc([C@H]2[C@@H](CO)N(C(=O)C3CC3)[C@@H]2CNC(=O)NC(C)C)cc1 -0.982%
COc1ccc(NC(=O)N(C)C[C@@H]2OCc3ccccc3-c3c(n(C)c4ccccc34)C(=O)N([C@H](C)CO)C[C@H]2C)cc1 1.51%
O=C(c1cnccn1)N1CC2(C1)[C@H](c1ccccc1)[C@H](CO)N2C(=O)c1ccccc1 4.61%
CCCNC(=O)N1C[C@H](C)[C@@H](OC)CN(C)C(=O)c2ccc(NC(=O)CC)cc2OC[C@@H]1C 7.86%
CCC(=O)N(C)C[C@@H]1Oc2cc(-c3ccc(OC)cc3)ccc2S(=O)(=O)N([C@@H](C)CO)C[C@H]1C 0.0355%
Cc1ccc(S(=O)(=O)N(C)C[C@@H]2Oc3ccc(N(C)C)cc3C(=O)N([C@@H](C)CO)C[C@H]2C)cc1 -2.31%
CNC[C@H]1Oc2ccc(NS(=O)(=O)c3cn(C)cn3)cc2C(=O)N([C@@H](C)CO)C[C@@H]1C -3.85%
CCOC(=O)c1c(C)[nH]c(C(=O)OCC(=O)c2ccc(OC)cc2OC)c1C -4.48%
COCCNC(=O)C[C@@H]1CC[C@H]2[C@H](COc3ccc(NS(=O)(=O)c4ccc(Cl)cc4)cc3C(=O)N2C)O1 6.32%
CO[C@@H]1CN(C)C(=O)c2cc(NC(=O)Nc3cccc(F)c3)ccc2OC[C@H](C)N(C)C[C@@H]1C 2.15%
CC(=O)N1[C@H](CO)[C@H](c2ccccc2)[C@H]1CN(C(=O)c1ccccc1F)C(C)C -2.13%
CCC(=O)N(C)C[C@H]1[C@H](c2ccc(-c3ccccc3F)cc2)[C@@H](CO)N1C(C)=O -0.23%
C[C@H](CO)N1C[C@H](C)[C@@H](CN(C)Cc2ccc(C(=O)O)cc2)Oc2ccc(NS(=O)(=O)c3cn(C)cn3)cc2CC1=O -1.33%
CC(C)NC(=O)N(C)C[C@H]1OCCCC[C@@H](C)Oc2ccc(NS(C)(=O)=O)cc2C(=O)N([C@H](C)CO)C[C@H]1C -1.99%
C[C@H](NC(=O)[C@H]1N[C@H]2c3ccc(-c4ccc(C(=O)N(C)C)cc4)c(=O)n3C[C@H]2[C@@H]1CO)c1ccccc1 -1.53%
COc1cccc(-c2cnc3c(c2)C(=O)N([C@@H](C)CO)C[C@H](C)[C@H](CN(C)C(C)=O)O3)c1 1.61%
CC(=O)c1c(C)[nH]c(C(=O)COC(=O)c2cccs2)c1C 14.1%
C[C@H](CO)N1C[C@H](C)[C@H](CN(C)CC2CCCCC2)Oc2ccc(NC(=O)CCN3CCOCC3)cc2CC1=O 0.283%
COc1ccc2c3c(n(C)c2c1)[C@@H](CO)N(CC1CC1)CC31CN(C(=O)c2cccc(F)c2)C1 -2.91%
COc1ccc(S(=O)(=O)Nc2ccc3c(c2)C(=O)N([C@@H](C)CO)C[C@H](C)[C@H](CN(C)Cc2ccc(C(=O)O)cc2)O3)cc1 4.86%
CCCNC(=O)N(C)C[C@H]1Oc2cc(-c3ccncc3)ccc2S(=O)(=O)N([C@H](C)CO)C[C@@H]1C 1.24%
C[C@@H]1CN([C@@H](C)CO)C(=O)c2cc(NC(=O)Nc3ccccc3)ccc2O[C@H]1CN(C)C(=O)Nc1ccc(F)cc1 4.96%
COc1ccccc1C#Cc1cnc2c(c1)C(=O)N([C@@H](C)CO)C[C@@H](C)[C@@H](CN(C)C(=O)CN(C)C)O2 -1.98%
CCCN1C[C@@H](C)[C@@H](OC)CN(C)C(=O)c2ccc(NC(=O)CC(F)(F)F)cc2OC[C@H]1C 9.49%
CN1C(=O)c2cc(NC(=O)C3CCOCC3)ccc2OC[C@H]2O[C@@H](CC(=O)NCC3CCCCC3)CC[C@@H]21 -1.95%
C[C@@H]1CN([C@H](C)CO)C(=O)c2cc(-c3cncnc3)cnc2O[C@@H]1CN(C)Cc1ccc(Oc2ccccc2)cc1 -1.07% and -77.5%
COc1ccc(S(=O)(=O)N(C)C[C@H]2Oc3ccc(NC(=O)C4CC4)cc3CC(=O)N([C@@H](C)CO)C[C@@H]2C)cc1 2.88%
C[C@@H]1CN([C@@H](C)CO)C(=O)CCCn2cc(nn2)CO[C@@H]1CN(C)Cc1ccccc1C(=O)O 1.73%
C[C@@H]1CN([C@@H](C)CO)C(=O)Cc2cc(NS(=O)(=O)c3cccs3)ccc2O[C@H]1CN(C)S(=O)(=O)c1ccc(F)cc1 18.7%
C[C@@H]1CN([C@@H](C)CO)C(=O)Cc2cc(NC(=O)CCN3CCOCC3)ccc2O[C@@H]1CN(C)C(=O)Nc1cccc2ccccc12 7.67%
CCC(=O)Nc1ccc2c(c1)OC[C@H](C)N(C(=O)c1ccccc1F)C[C@@H](C)[C@H](OC)CN(C)C2=O 12.1%
CO[C@@H]1CN(C)C(=O)c2cc(NS(=O)(=O)c3cccc(F)c3)ccc2OC[C@@H](C)NC[C@@H]1C 3.66%
CC(C)C#Cc1cnc2c(c1)C(=O)N([C@H](C)CO)C[C@@H](C)[C@H](CN(C)Cc1ccccc1)O2 -2.64%
COc1ccc(CN(C)C[C@H]2Oc3c(NC(=O)C4CCCCC4)cccc3C(=O)N([C@@H](C)CO)C[C@H]2C)cc1 4.09%
COc1ccccc1NC(=O)Nc1ccc2c(c1)OC[C@H](C)NC[C@H](C)[C@@H](OC)CN(C)C2=O 7.16%
C[C@@H]1CN([C@@H](C)CO)C(=O)Cc2cc(NC(=O)Cc3cn(C)c4ccccc34)ccc2O[C@H]1CN(C)C(=O)NC1CCCCC1 5.6%
Cc1noc(C)c1S(=O)(=O)N(C)C[C@H]1Oc2ccc(NS(=O)(=O)c3cccs3)cc2C(=O)N([C@H](C)CO)C[C@H]1C -0.984%
C/C=C/c1ccccc1[C@H]1[C@@H](C#N)N(C(C)=O)[C@@H]1CO 0.399%
CCC(=O)N(C)C[C@@H]1Oc2cc(C#C[C@H](C)O)ccc2S(=O)(=O)N([C@@H](C)CO)C[C@H]1C -0.347%
CC(C)NC(=O)N1[C@H](CNC(=O)CN(C)C)[C@@H](c2ccccc2)[C@@H]1CO 6.83%
Cc1noc(C)c1S(=O)(=O)N(C)C[C@H]1Oc2ccc(NC(=O)Nc3cccc4ccccc34)cc2CC(=O)N([C@@H](C)CO)C[C@H]1C -5.17%
Cc1ccc(S(=O)(=O)Nc2ccc3c(c2)C(=O)N([C@H](C)CO)C[C@H](C)[C@@H](CN(C)S(=O)(=O)c2cccs2)O3)cc1 3.96%
C[C@@H]1CN([C@H](C)CO)C(=O)c2cc(NC(=O)c3ccncc3)ccc2O[C@@H](C)CCCCO[C@@H]1CN(C)CC1CC1 3.17%
CN(C)CC(=O)N1[C@@H](CO)[C@H](c2ccccc2)C12CN(C(=O)c1cccc(F)c1)C2 2.27%
C/C=C/c1ccc([C@@H]2[C@H](CO)N(C(=O)c3cnccn3)C23CN(C(C)=O)C3)cc1 -4.61%
CC(C)NC(=O)Nc1ccc2c(c1)C(=O)N([C@H](C)CO)C[C@@H](C)[C@@H](CN(C)Cc1ccncc1)O2 -5.48%
O=C(NC1CCC1)[C@H]1[C@H](CO)[C@H]2Cn3c(ccc(-c4ccccc4)c3=O)[C@@H]1N2Cc1cocn1 -0.224%
COc1ccc2c3c(n(C)c2c1)[C@@H](CO)NCC31CCN(CC2CCCC2)CC1 1.66%
COCC#Cc1ccc([C@H]2[C@H](CO)N3C(=O)CN(C(=O)Nc4ccccc4F)C[C@@H]23)cc1 3.85%
C[C@@H]1CN([C@H](C)CO)C(=O)Cc2cc(NC(=O)Nc3cccc4ccccc34)ccc2O[C@@H]1CN(C)Cc1ccc(C(=O)O)cc1 2.16%
COc1ccc(CN2C[C@@H](C)[C@H](OC)CN(C)C(=O)c3cc(NC(C)=O)ccc3OC[C@@H]2C)cc1 4.2%
C[C@H]1CN([C@@H](C)CO)C(=O)Cc2cc(NC(=O)Nc3ccc(C(F)(F)F)cc3)ccc2O[C@@H]1CN(C)S(=O)(=O)c1ccc(Cl)cc1 0.316%
COc1ccc(NC(=O)N(C)C[C@@H]2Oc3ccc(NS(=O)(=O)c4ccc(OC)cc4)cc3CC(=O)N([C@H](C)CO)C[C@H]2C)cc1 8.49%
